Active and inactive are the calls of the source. Unless noted, the call rests on the fitted dose curve; in most records, active means well fitted curve in the direction sought with a large enough effect in the repeat runs; inconclusive means weak or mixed curves; inactive means no such curve, though single readings can be large; an effect the other way counts as inactive or inconclusive.

The nature of assay [1]: qHTS assay for small molecules that induce genotoxicity in human embryonic kidney cells expressing luciferase-tagged ATAD5 - cell viability (AID 651634; calls by dose curve; further: nearly all actives have a fitted effect of over 25% in size). The method in brief:
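Live-cell protease activity (CellTiter-Fluor, fluorescence) indicates viability. HEK293T cells with luciferase-tagged ATAD5; 15.5 hr compound treatment at 37C.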
A general note: qHTS replaces the single test concentration by a dilution series.

Assay [2] is described as follows: qHTS assay to test for compound auto fluorescence at 535 nm (green) in HEK293 cell free culture (AID 720682). An outline of the steps:
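Green-channel intensity (Ex/Em 485/535 nm) was recorded from compound-treated wells containing only DMEM with 10% FBS. Fluorescein provided the equivalency standard.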

Assay [3] can be described thus: qHTS assay to identify small molecule antagonists of the glucocorticoid receptor (GR) signaling pathway - cell viability counter screen (AID 720693). Further: nearly all actives have a fitted effect of over 55% in size. Further: potency means the concentration at half of the fitted maximal effect.
Assay [4] can be described thus: qHTS assay for identifying genotoxic compounds that show differential cytotoxicity against isogenic chicken DT40 cell lines with known DNA damage response pathways - wild type cell line (AID 743012). Further: nearly all actives have a fitted effect of over 60% in size. Further: potency means the concentration at half of the fitted maximal effect. An outline of the steps: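 Quantitative HTS on parental DT40 cells: 40 h compound treatment at 37 C/5% CO2, with viability then determined by CellTiter-Glo luminescence. Values serve as the DNA repair-proficient reference for differential cytotoxicity.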

Assay [5] can be described thus: qHTS assay for identifying genotoxic compounds that show differential cytotoxicity against isogenic chicken DT40 cell lines with known DNA damage response pathways - Rev3 mutant cell line (AID 743014). Further: nearly all actives have a fitted effect of over 55% in size. Further: potency means the concentration at half of the fitted maximal effect.
Assay [6] in a line: qHTS assay for identifying genotoxic compounds that show differential cytotoxicity against isogenic chicken DT40 cell lines with known DNA damage response pathways - Rad54/Ku70 mutant cell line (AID 743015). Further: nearly all actives have a fitted effect of over 60% in size. Further: potency means the concentration at half of the fitted maximal effect.
The nature of assay [7]: qHTS assay to identify small molecule antagonists of the androgen receptor (AR) signaling pathway - cell viability counter screen (AID 743033; further: nearly all actives have a fitted effect of over 45% in size).
Assay [8] is described as follows: qHTS assay to identify small molecule antagonists of the androgen receptor (AR) signaling pathway using the MDA cell line - cell viability counter screen (AID 743041; further: nearly all actives have a fitted effect of over 45% in size). An outline of the steps: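 Cells were plated at 3,000 per well and left 5 h. Compounds in DMSO were then pinned in, followed by R1881. After 16 h at 37C, CellTiter-Fluor fluorescence gave viability.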

Assay [9] in a line: qHTS assay to identify small molecule antagonists of the thyroid receptor (TR) signaling pathway - cell viability counter screen (AID 743064). Further: nearly all actives have a fitted effect of over 50% in size. Further: potency means the concentration at half of the fitted maximal effect. The method in brief: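 In rat pituitary GH3.TRE-Luc reporter cells co-exposed to compound and 1 nM T3 for 23.5 h, cytotoxicity was assessed with CellTiter-Fluor in the same wells, read by fluorescence.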
Assay [10] relates to thyroid hormone receptor (rat, GH3 cells). The assay can be described thus: qHTS assay to identify small molecule agonists of the thyroid receptor (TR) signaling pathway (AID 743066; calls by dose curve).
Assay [11] can be described thus: qHTS assay to identify small molecule antagonists of the estrogen receptor alpha (ER-alpha) signaling pathway using the BG1 cell line - cell viability counter screen (AID 743081).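 Further: compound given together with 17beta-estradiol as the ER stimulus; series mostly up to about 70 µM; nearly all actives have a fitted effect of over 45% in size.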
The nature of assay [12]: qHTS assay to identify small molecule that activate the aryl hydrocarbon receptor (AhR) signaling pathway - cell viability counter screen (AID 743086).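 Further: HepG2 liver cells carrying the AhR DRE luciferase reporter; series mostly up to about 70 µM; nearly all actives have a fitted effect of over 45% in size.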 An outline of the steps:
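Cytotoxicity counter screen: CellTiter-Fluor signal (30 min, 37 C) in 4000 HepG2 cells/well carrying the DRE-luciferase reporter, following 24 h compound exposure at 37 C.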

Assay [13] can be described thus: qHTS assay for small molecules that induce genotoxicity in human embryonic kidney cells expressing luciferase-tagged ATAD5 (AID 651632). Further: nearly all actives have a fitted effect of over 15% in size. The method in brief: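 Genotoxicity read-out via ATAD5-luciferase: HEK293T cells, 16 hr compound incubation at 37C, Amplite detection.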
The nature of assay [14]: qHTS assay for small molecule agonists of the p53 signaling pathway - cell viability (AID 651633; calls by dose curve; further: potency means the concentration at half of the fitted maximal effect; nearly all actives have a fitted effect of over 30% in size). The method in brief:
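Viability counter-read: CellTiter-Glo luminescence (30 min, room temperature) in the same p53RE-bla plates. These plates had been exposed to compounds for 16 h at 37 C.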

Assay [15] is described as follows: qHTS assay for small molecule disruptors of the mitochondrial membrane potential - cell viability (AID 720634; calls by dose curve;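 further: human HepG2 liver cancer cells; series mostly up to about 83 µM; nearly all actives have a fitted effect of over 20% in size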). The method in brief: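 Human hepatoma HepG2 cells were treated for 1 hr with test chemicals, then given m-MPI dye and CellTiter-Glo. Cell viability reflects luminescence proportional to cellular ATP.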
Assay [16] is described as follows: qHTS assay for small molecule disruptors of the mitochondrial membrane potential (AID 720635). Further: potency means the concentration at half of the fitted maximal effect. The method in brief: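 Mitochondrial membrane potential tracked with Mito-MPS dye, red aggregates (ex 540/em 590 nm) against green monomers (ex 490/em 535 nm). Compound treatment 1 hr at 37C, dye 30 min in HepG2.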
The nature of assay [17]: qHTS assay to test for compound auto fluorescence at 590 nm (red) in HepG2 cells (AID 720674). An outline of the steps:
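We screened compounds on adherent HepG2 cells, incubating them for an hour at 37 C in 5% CO2 before reading emission at 590 nm under 540 nm excitation; values reflect equivalence to Rose Bengal sodium fluorescence.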

Assay [18] can be described thus: qHTS assay to test for compound auto fluorescence at 535 nm (green) in HepG2 cells (AID 720675).
Assay [19] is described as follows: qHTS assay to test for compound auto fluorescence at 460 nm (blue) in HEK293 cells (AID 720678). The method in brief:
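Intrinsic compound fluorescence is recorded in live HEK293 cultures after overnight incubation at 37C, 5% CO2, using excitation 405 nm and emission 460 nm. Values are referenced to triamterene.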

Assay [20] can be described thus: qHTS assay to test for compound auto fluorescence at 590 nm (red) in HEK293 cells (AID 720679). The method in brief:
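Red autofluorescence, HEK293 cells: 2,000 cells/well; attach 4-5 hr 37C; add 23 nL cpd or DMSO; incubate o/n 37C 5% CO2; read Ex540/Em590; Rose Bengal sodium reference.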

A short description of assay [21]: qHTS assay to test for compound auto fluorescence at 535 nm (green) in HEK293 cells (AID 720680).
A short description of assay [22]: qHTS assay to test for compound auto fluorescence at 460 nm (blue) in HEK293 cell free culture (AID 720681). An outline of the steps: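 Blue fluorescence (Ex 405/Em 460 nm, triamterene-equivalent) was read immediately after pin transfer of compound or DMSO into medium (DMEM, 10% FBS) without cells.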
Assay [23] is described as follows: qHTS assay to test for compound auto fluorescence at 590 nm (red) in HEK293 cell free culture (AID 720683). An outline of the steps:
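Red-channel autofluorescence of compounds in culture medium (DMEM, 10% FBS), no cells, measured at 540/590 nm. Rose Bengal sodium is the reference fluorophore for equivalence.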

Assay [24] in a line: qHTS assay to test for compound auto fluorescence at 590 nm (red) in HepG2 cell free culture (AID 720684). An outline of the steps: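 Steps: dispense MEM/10% FBS medium, no cells; pin compound or DMSO vehicle; read red channel, Ex/Em 540/590 nm. Output given as Rose Bengal sodium equivalents.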
Assay [25] in a line: qHTS assay to test for compound auto fluorescence at 460 nm (blue) in HepG2 cell free culture (AID 720685). An outline of the steps: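 Compound (23 nL) or DMSO pinned into cell-free MEM with 10% FBS; blue fluorescence read at 405/460 nm excitation/emission, expressed as auto-fluorescence equivalency to triamterene.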
Assay [26] in a line: qHTS assay to test for compound auto fluorescence at 535 nm (green) in HepG2 cell free culture (AID 720686).
A short description of assay [27]: qHTS assay to test for compound auto fluorescence at 460 nm (blue) in HepG2 cells (AID 720687). An outline of the steps:
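Blue-channel autofluorescence (Ex/Em 405/460 nm, triamterene-equivalent) was measured after 1 hr compound exposure at 37 C, 5% CO2. Cells were HepG2, plated overnight at 37 C in MEM plus 10% FBS.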

The nature of assay [28]: qHTS assay to identify small molecule antagonists of the thyroid receptor (TR) signaling pathway (AID 743065). Further: potency means the concentration at half of the fitted maximal effect; nearly all actives have a fitted effect of over 55% in size. The method in brief:
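Antagonism measured as loss of luciferase signal in GH3 cells stably carrying a TRE-luciferase reporter, co-treated with compound and T3 (1 nM final) for 23.5 h at 37 C. Viability was read in the same well by CellTiter-Fluor.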

A short description of assay [29]: qHTS assay to identify small molecule antagonists of the estrogen receptor alpha (ER-alpha) signaling pathway - cell viability counter screen (AID 743074; calls by dose curve).
Assay [30] has as its target Estrogen receptor (Homo sapiens) (UniProt P03372). Kind of assay: qHTS assay to identify small molecule agonists of the estrogen receptor alpha (ER-alpha) signaling pathway (AID 743075; calls by dose curve;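 further: HEK293 GripTite cells with ER-alpha and UAS-driven beta-lactamase reporter; potency means the concentration at half of the fitted maximal effect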).
For assay [31] the target is unchanged. Kind of assay: qHTS assay to identify small molecule agonists of the estrogen receptor alpha (ER-alpha) signaling pathway using the BG1 cell line (AID 743079). Further: potency means the concentration at half of the fitted maximal effect; nearly all actives have a fitted effect of over 20% in size.
The next assay addresses Aromatase (Homo sapiens) (UniProt P11511). Kind of assay: qHTS assay to identify aromatase inhibitors (AID 743083). Further: series mostly up to about 70 µM; nearly all actives have a fitted effect of over 55% in size.
A short description of assay [32]: qHTS assay to identify aromatase inhibitors - cell viability counter screen (AID 743084).
Assay [33] has as its target Peroxisome proliferator-activated receptor gamma (Homo sapiens) (UniProt P37231). Kind of assay: qHTS assay to identify small molecule agonists of the peroxisome proliferator-activated receptor gamma (PPARg) signaling pathway (AID 743094; active means well fitted activation curve with a large enough effect in the signal ratio in the repeat runs, not every such curve was filed as active; inconclusive means weak or mixed curves, or effect the other way; inactive means no such curve, though single readings can be large or run the other way; the % refers to the signal ratio). An outline of the steps: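 Stably transfected HEK293H cells (GeneBLAzer PPARg UAS-bla) were incubated with test substances for 17 h at 37C after a 5 h pre-incubation; beta-lactamase activity was then detected by FRET substrate fluorescence.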

Assay [34] concerns the target Acetylcholinesterase (Homo sapiens) (UniProt P22303). Kind of assay: Acetylcholinesterase (AChE) small molecule antagonists: enzyme-based qHTS assay with human liver microsomes (AID 1347399; calls by dose curve; further: nearly all actives have a fitted effect of over 60% in size). To be noted: Potency: qHTS inhibition; outcome: qHTS inhibition. An outline of the steps:
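Recombinant human AChE (50 mU/mL in the enzyme mix) and human liver microsomes (0.25 mg/mL final) were preincubated with compound and NADPH (0.25 mg/mL final) for 30 min at 37 C. Acetylthiocholine/DTNB was then added; thiocholine was read colorimetrically after 10 min at room temperature.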

Chain of Estrogen receptor (Homo sapiens) (P03372 whole entry, looked up): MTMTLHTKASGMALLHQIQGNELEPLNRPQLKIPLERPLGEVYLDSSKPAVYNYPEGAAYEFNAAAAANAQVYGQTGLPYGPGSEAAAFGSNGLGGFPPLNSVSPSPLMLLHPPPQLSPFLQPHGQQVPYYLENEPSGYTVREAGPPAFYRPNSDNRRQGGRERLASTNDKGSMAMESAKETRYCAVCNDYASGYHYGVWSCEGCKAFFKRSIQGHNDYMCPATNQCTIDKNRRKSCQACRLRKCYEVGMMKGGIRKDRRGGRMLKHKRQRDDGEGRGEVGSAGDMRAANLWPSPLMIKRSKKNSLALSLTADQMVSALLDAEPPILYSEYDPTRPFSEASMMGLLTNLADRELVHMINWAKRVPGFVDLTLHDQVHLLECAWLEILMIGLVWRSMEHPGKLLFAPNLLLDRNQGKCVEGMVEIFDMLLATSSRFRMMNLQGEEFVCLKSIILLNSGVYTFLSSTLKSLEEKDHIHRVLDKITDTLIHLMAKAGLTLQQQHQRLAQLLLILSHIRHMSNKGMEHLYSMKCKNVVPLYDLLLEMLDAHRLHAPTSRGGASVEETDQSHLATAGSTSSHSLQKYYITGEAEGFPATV
Chain of Peroxisome proliferator-activated receptor gamma (Homo sapiens) (P37231 whole entry, looked up): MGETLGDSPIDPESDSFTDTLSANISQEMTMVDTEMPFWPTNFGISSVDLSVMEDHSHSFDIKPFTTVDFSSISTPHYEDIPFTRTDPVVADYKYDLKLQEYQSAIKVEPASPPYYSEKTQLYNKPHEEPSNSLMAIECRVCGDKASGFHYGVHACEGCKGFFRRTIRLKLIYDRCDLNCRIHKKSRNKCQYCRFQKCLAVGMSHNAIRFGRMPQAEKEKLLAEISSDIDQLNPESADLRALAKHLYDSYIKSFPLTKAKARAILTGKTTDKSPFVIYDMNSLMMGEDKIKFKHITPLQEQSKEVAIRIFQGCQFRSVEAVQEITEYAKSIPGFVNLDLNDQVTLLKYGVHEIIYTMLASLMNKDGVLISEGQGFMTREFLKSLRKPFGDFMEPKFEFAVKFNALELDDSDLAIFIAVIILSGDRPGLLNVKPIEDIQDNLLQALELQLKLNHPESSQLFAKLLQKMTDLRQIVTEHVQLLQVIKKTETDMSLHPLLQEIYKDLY
Chain of Acetylcholinesterase (Homo sapiens) (P22303 whole entry, looked up): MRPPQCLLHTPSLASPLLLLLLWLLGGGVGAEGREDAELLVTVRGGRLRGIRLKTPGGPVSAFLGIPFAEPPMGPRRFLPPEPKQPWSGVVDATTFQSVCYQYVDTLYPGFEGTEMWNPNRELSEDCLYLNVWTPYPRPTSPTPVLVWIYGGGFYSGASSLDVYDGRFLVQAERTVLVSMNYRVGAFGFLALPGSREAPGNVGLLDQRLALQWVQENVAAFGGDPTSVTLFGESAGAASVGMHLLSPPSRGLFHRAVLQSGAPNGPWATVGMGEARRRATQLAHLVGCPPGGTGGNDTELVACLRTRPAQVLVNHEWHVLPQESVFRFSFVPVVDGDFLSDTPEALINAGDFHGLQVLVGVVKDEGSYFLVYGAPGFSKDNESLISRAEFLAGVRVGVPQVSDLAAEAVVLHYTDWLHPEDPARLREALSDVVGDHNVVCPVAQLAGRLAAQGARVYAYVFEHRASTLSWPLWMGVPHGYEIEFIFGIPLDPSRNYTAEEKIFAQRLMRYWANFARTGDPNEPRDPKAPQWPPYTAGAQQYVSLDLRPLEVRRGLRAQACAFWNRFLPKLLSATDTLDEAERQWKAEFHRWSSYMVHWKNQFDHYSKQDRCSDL
Chain of Aromatase (Homo sapiens) (P11511 whole entry, looked up): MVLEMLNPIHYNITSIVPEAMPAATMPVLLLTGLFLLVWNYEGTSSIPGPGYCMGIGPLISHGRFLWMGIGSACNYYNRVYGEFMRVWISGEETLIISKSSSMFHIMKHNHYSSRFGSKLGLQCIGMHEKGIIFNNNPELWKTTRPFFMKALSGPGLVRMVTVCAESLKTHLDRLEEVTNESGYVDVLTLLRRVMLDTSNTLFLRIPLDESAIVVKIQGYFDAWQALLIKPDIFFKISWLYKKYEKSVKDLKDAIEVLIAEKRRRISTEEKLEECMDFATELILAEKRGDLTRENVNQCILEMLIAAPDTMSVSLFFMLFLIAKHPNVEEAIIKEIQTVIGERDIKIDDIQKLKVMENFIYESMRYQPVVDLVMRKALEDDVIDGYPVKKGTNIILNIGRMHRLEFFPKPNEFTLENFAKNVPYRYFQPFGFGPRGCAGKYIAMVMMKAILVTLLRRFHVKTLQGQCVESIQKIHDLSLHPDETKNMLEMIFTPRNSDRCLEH

Consider `O=C(O)c1ccccc1[O-].O=C(O)c1ccccc1[O-].[Zn+2]`, for which the Potency entry in assay [1], in assay [3], in [4], in assay [5], in assay [6] and in assay [7] was “inactive” throughout. The Potency entry in [9], in assay [11] and in assay [12] was “inactive” each time. Besides, the compound was called inactive in assay [2], in [8] and in assay [10].
With `C#C[C@]1(OC(=O)CCCCCC)CC[C@H]2[C@@H]3CCC4=CC(=O)CC[C@@H]4[C@H]3CC[C@@]21C`, the result in assay [13], in assay [15], in assay [17], in [18], in assay [19] and in assay [20] was inactive. The compound was classed as inactive in assay [21], in [22], in [2], in assay [23], in assay [24] and in assay [25]. For the same compound, the call in [26], in assay [27], in [8], in assay [32] and in assay [33] was inactive. The Potency was 29.8 µM (active) in assay [14]; 8.41 µM (active) in assay [16]; 21.3 µM (active) in assay [3]; 2.66 µM (active) in assay [4]; 5.96 µM (active) in assay [5]; 5.96 µM (active) in assay [6]. In addition, the Potency in assay [9] is 11.9 µM (active); in assay [28] it was 11.9 µM (active); in assay [29], 19 µM (active); in [30], 0.338 µM [inconclusive] (active); in [31], 0.596 µM (active). The Potency entry (in assay [1]; in assay [7]; in [11]; in the assay with Aromatase (Homo sapiens); in [12]) was “inactive” in each case.
For the compound `COc1ccc2cc(S(=O)(=O)N[C@H](CC(=O)N[C@H](Cc3ccc(CN4[C@H](C)CCC[C@@H]4C)cc3)C(=O)N(C)C(C)C)c3ccc4c(c3)OCO4)ccc2c1`, the Potency entry in [34] is “inactive”.

These data come from PubChem BioAssay (Tox21).
